# Values joined by “and” are separate entries in the source; they are usually repeats but may differ in a detail not shown here. Equal entries are not always repeated. Screen size: about 5,500 compounds; about 2,000 (36%) were called active. Another 18% or so got no clear call; they are omitted. Cut-off read from the data, not from the text of the source: active = normalized growth mostly below about 0.91 (no sharp cut-off); inconclusive = no clear call, values can overlap the other calls; inactive = mostly above about 0.92. The list shows a part of the results. More than one record can exist for a structure, and the calls need not agree.
# Assay: chemical genetic growth profiling, strain panel (AID 1159580);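 note: tested at 20 µM; growth read once vehicle control cultures reached saturation at 30 °C; 1 = growth at the plate median or of vehicle wells; lower values mean less growth of the strain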
# Settings: S. cerevisiae deletion strains, growth OD
structure (smiles),measurement,setting,value
NCCOB(c1ccccc1)c1ccccc1,normalized growth,"locus YAL021C, strain ccr4, stronger effect = lower value",0.936 (inactive) and 0.969 (inactive)
same,normalized growth,"locus YAL026C, strain drs2, stronger effect = lower value",0.153 (active) and 0.218 (active)
same,normalized growth,"locus YAL030W, strain snc1, stronger effect = lower value",0.892 (active) and 0.987 (inactive)
same,normalized growth,"locus YBL061C, strain skt5, stronger effect = lower value",0.578 (active) and 0.786 (active)
same,normalized growth,"locus YBR009C, strain hhf1, stronger effect = lower value",0.758 (active) and 0.788 (active)
same,normalized growth,"locus YBR023C, strain chs3, stronger effect = lower value",0.925 (inactive) and 0.92 (inactive)
same,normalized growth,"locus YBR171W, strain sec66, stronger effect = lower value",0.968 (inactive) and 0.998 (inactive)
same,normalized growth,"locus YBR231C, strain swc5, stronger effect = lower value",1.03 (inactive) and 1 (inactive)
same,normalized growth,"locus YBR279W, strain paf1, stronger effect = lower value",0.46 (active) and 0.808 (active)
same,normalized growth,"locus YCL011C, strain gbp2, stronger effect = lower value",0.879 (active) and 0.913 (inactive)
same,normalized growth,"locus YCL016C, strain dcc1, stronger effect = lower value",1.01 (inactive) and 0.977 (inactive)
same,normalized growth,"locus YCL061C, strain MRC1, stronger effect = lower value",0.827 (active) and 0.759 (active)
same,normalized growth,"locus YCL069W, strain vba3, stronger effect = lower value",0.437 (active) and 0.312 (active)
same,normalized growth,"locus YCR088W, strain abp1, stronger effect = lower value",0.604 (active) and 0.524 (active)
same,normalized growth,"locus YDL005C, strain med2, stronger effect = lower value",1 (inactive) and 1.03 (inactive)
same,normalized growth,"locus YDL040C, strain nat1, stronger effect = lower value",1.01 (inactive) and 1.02 (inactive)
same,normalized growth,"locus YDR001C, strain nth1, stronger effect = lower value",0.651 (active) and 0.789 (active)
same,normalized growth,"locus YDR069C, strain doa4, stronger effect = lower value",1.02 (inactive) and 1.01 (inactive)
same,normalized growth,"locus YDR137W, strain rgp1, stronger effect = lower value",0.997 (inactive) and 0.987 (inactive)
same,normalized growth,"locus YDR159W, strain sac3, stronger effect = lower value",1.03 (inactive) and 1.06 (inactive)
same,normalized growth,"locus YDR195W, strain ref2",1.11 (inactive) and 1.07 (inactive)
same,normalized growth,"locus YDR297W, strain sur2, stronger effect = lower value",1.01 (inactive) and 0.979 (inactive)
same,normalized growth,"locus YDR334W, strain swr1, stronger effect = lower value",0.472 (active) and 0.793 (active)
same,normalized growth,"locus YDR335W, strain msn5, stronger effect = lower value",1 (inactive) and 0.991 (inactive)
same,normalized growth,"locus YDR392W, strain spt3, stronger effect = lower value",0.423 (active) and 0.451 (active)
same,normalized growth,"locus YEL003W, strain gim4, stronger effect = lower value",1.02 (inactive) and 0.999 (inactive)
same,normalized growth,"locus YEL037C, strain rad23, stronger effect = lower value",1.01 (inactive)
same,normalized growth,"locus YEL061C, strain CIN8 (second series), stronger effect = lower value",1.01 (inactive)
same,normalized growth,"locus YER015W, strain faa2, stronger effect = lower value",0.528 (active) and 0.733 (active)
same,normalized growth,"locus YER016W, strain bim1, stronger effect = lower value",1.02 (inactive)
same,normalized growth,"locus YER111C, strain swi4, stronger effect = lower value",1.02 (inactive) and 1.01 (inactive)
same,normalized growth,"locus YER155C, strain BEM2 (second series), stronger effect = lower value",0.815 (active) and 0.926 (inactive)
same,normalized growth,"locus YFR010W, strain ubp6, stronger effect = lower value",0.351 (active) and 0.387 (active)
same,normalized growth,"locus YGL167C, strain pmr1, stronger effect = lower value",1.04 (inactive) and 1.05 (inactive)
same,normalized growth,"locus YGL173C, strain kem1, stronger effect = lower value",0.927 (inactive) and 0.93 (inactive)
same,normalized growth,"locus YGL227W, strain vid30, stronger effect = lower value",0.602 (active) and 0.427 (active)
same,normalized growth,"locus YGL240W, strain doc1, stronger effect = lower value",0.822 (active) and 0.865 (active)
same,normalized growth,"locus YGL253W, strain hxk2, stronger effect = lower value",0.468 (active) and 0.384 (active)
same,normalized growth,"locus YHR013C, strain ard1, stronger effect = lower value",0.432 (active) and 0.49 (active)
same,normalized growth,"locus YHR027C, strain rpn1, stronger effect = lower value",0.799 (active) and 0.766 (active)
same,normalized growth,"locus YHR030C, strain SLT2, stronger effect = lower value",0.106 (active)
same,normalized growth,"locus YHR079C, strain IRE1, stronger effect = lower value",0.11 (active)
same,normalized growth,"locus YHR142W, strain chs7, stronger effect = lower value",0.882 (inactive) and 0.977 (inactive)
same,normalized growth,"locus YJL092W, strain hpr5, stronger effect = lower value",0.334 (active) and 0.399 (active)
same,normalized growth,"locus YJL095W, strain BCK1 (second series), stronger effect = lower value",0.887 (active) and 0.923 (inactive)
same,normalized growth,"locus YJL095W, strain BCK1, stronger effect = lower value",0.106 (active)
same,normalized growth,"locus YJL115W, strain asf1, stronger effect = lower value",0.85 (active) and 0.877 (active)
same,normalized growth,"locus YJL129C, strain trk1, stronger effect = lower value",0.965 (inactive) and 0.979 (inactive)
same,normalized growth,"locus YJL154C, strain vps35, stronger effect = lower value",0.454 (active) and 0.657 (active)
same,normalized growth,"locus YJL164C, strain tpk1, stronger effect = lower value",0.824 (active) and 0.786 (active)
same,normalized growth,"locus YJL166W, strain qcr8, stronger effect = lower value",0.841 (active) and 0.839 (active)
same,normalized growth,"locus YJL187C, strain SWE1, stronger effect = lower value",0.798 (active)
same,normalized growth,"locus YJR066W, strain TOR1, stronger effect = lower value",0.00283 (active)
same,normalized growth,"locus YKL160W, strain elf1, stronger effect = lower value",0.717 (active) and 0.751 (active)
same,normalized growth,"locus YKR026C, strain gcn3, stronger effect = lower value",0.381 (active) and 0.353 (active)
same,normalized growth,"locus YKR091W, strain srl3, stronger effect = lower value",0.357 (active) and 0.316 (active)
same,normalized growth,"locus YLL001W, strain dnm1, stronger effect = lower value",0.995 (inactive) and 0.946 (inactive)
same,normalized growth,"locus YLL026W, stronger effect = lower value",0.836 (active) and 0.998 (inactive)
same,normalized growth,"locus YLL041C, strain sdh2, stronger effect = lower value",0.868 (active) and 0.944 (inactive)
same,normalized growth,"locus YLR027C, strain aat2, stronger effect = lower value",0.694 (active) and 0.939 (inactive)
same,normalized growth,"locus YLR113W, strain HOG1, stronger effect = lower value",0.141 (active)
same,normalized growth,"locus YLR221C, strain rsa3, stronger effect = lower value",0.372 (active) and 0.709 (active)
same,normalized growth,"locus YLR258W, strain gsy2, stronger effect = lower value",0.578 (active) and 0.778 (active)
same,normalized growth,"locus YLR262C, strain YPT6 (second series), stronger effect = lower value",0.923 (inactive) and 0.845 (active)
same,normalized growth,"locus YLR320W, strain mms22, stronger effect = lower value",0.973 (inactive) and 1 (inactive)
same,normalized growth,"locus YLR342W, strain FKS1, stronger effect = lower value",0.841 (active) and 0.823 (active)
same,normalized growth,"locus YLR357W, strain rsc2, stronger effect = lower value",0.629 (active)
same,normalized growth,"locus YLR370C, strain arc18, stronger effect = lower value",0.44 (active) and 0.485 (active)
same,normalized growth,"locus YLR384C, strain iki3, stronger effect = lower value",1.02 (inactive)
same,normalized growth,"locus YML120C, strain ndi1, stronger effect = lower value",0.961 (inactive) and 0.993 (inactive)
same,normalized growth,"locus YMR058W, strain fet3, stronger effect = lower value",0.167 (active) and 0.157 (active)
same,normalized growth,"locus YMR125W, strain sto1, stronger effect = lower value",0.759 (active) and 0.824 (active)
same,normalized growth,"locus YMR129W, stronger effect = lower value",0.507 (active) and 0.306 (active)
same,normalized growth,"locus YMR205C, strain PFK2, stronger effect = lower value",0.937 (inactive) and 0.943 (inactive)
same,normalized growth,"locus YMR231W, strain pep5, stronger effect = lower value",0.247 (active) and 0.309 (active)
same,normalized growth,"locus YNL071W, strain lat1, stronger effect = lower value",0.248 (active) and 0.315 (active)
same,normalized growth,"locus YNL183C, strain NPR1, stronger effect = lower value",0.000102 (active)
same,normalized growth,"locus YNL209W, strain ssb2, stronger effect = lower value",0.699 (active) and 0.694 (active)
same,normalized growth,"locus YNL248C, strain rpa49, stronger effect = lower value",0.693 (active) and 0.758 (active)
same,normalized growth,"locus YNL322C, strain KRE1 (second series), stronger effect = lower value",1.04 (inactive) and 1.03 (inactive)
same,normalized growth,"locus YNR049C, strain mso1, stronger effect = lower value",0.585 (active) and 0.756 (active)
same,normalized growth,"locus YOR001W, strain rrp6, stronger effect = lower value",0.947 (inactive) and 1 (inactive)
same,normalized growth,"locus YOR070C, strain gyp1, stronger effect = lower value",0.657 (active) and 0.767 (active)
same,normalized growth,"locus YOR080W, strain dia2, stronger effect = lower value",1.02 (inactive)
same,normalized growth,"locus YOR083W, strain WHI5, stronger effect = lower value",0.202 (active) and 0.184 (active)
same,normalized growth,"locus YOR106W, strain vam3, stronger effect = lower value",0.688 (active) and 0.741 (active)
same,normalized growth,"locus YOR231W, strain MKK1, stronger effect = lower value",0.0985 (active)
same,normalized growth,"locus YOR265W, strain rbl2, stronger effect = lower value",0.79 (active) and 0.861 (active)
same,normalized growth,"locus YOR270C, strain vph1, stronger effect = lower value",0.934 (inactive) and 0.992 (inactive)
same,normalized growth,"locus YOR290C, strain snf2, stronger effect = lower value",0.895 (inactive) and 0.926 (inactive)
same,normalized growth,"locus YPL051W, strain arl3, stronger effect = lower value",0.622 (active) and 0.599 (active)
same,normalized growth,"locus YPL078C, strain atp4, stronger effect = lower value",0.967 (inactive) and 0.972 (inactive)
same,normalized growth,"locus YPL106C, strain sse1, stronger effect = lower value",0.891 (inactive) and 0.792 (active)
same,normalized growth,"locus YPL240C, strain hsp82, stronger effect = lower value",1.02 (inactive) and 0.932 (inactive)
same,normalized growth,"locus YPL256C, strain CLN2, stronger effect = lower value",0.118 (active)
